# Test results: PubChem BioAssay (NCI)
# Compounds without any hit were thinned out: in the full panel of roughly 83,000, 20% have a hit.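 Activity criterion: percent growth below 10, measured after cells in 96-well plates were exposed to a single compound concentration for 48 hours.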 Values without a mark were called inactive. Activity calls are given as the source filed them.
# Test system: MDA-MB-468 breast
# Test: NCI-60 one-dose screen, 48 h (100 = growth as untreated, 0 = no growth, -100 = all killed)
# Settings: 10 µM unless noted
row,SMILES,growth
1,CC(=O)Nc1ccc(C(=O)Nc2cc(-c3ccccc3)ccc2N)cc1,110%
2,CCCCNNC(=O)c1ccc(-c2cccc(F)c2F)cc1,-4.26% (active)
3,CCC(C)CC(C)C(=O)c1c(O)ccn(OC)c1=O (centres undefined),69.4%
4,COC(=O)c1c(C)nc(C)c2c1C(=O)C=C(NCc1ccccc1)C2=O,53.9%
